Assay results: PubChem BioAssay AID504607 (Sanford-Burnham Center for Chemical Genomics, 2011)
Out of some 6,200 compounds screened, about 4,800 (77%) were called active. So high a share suggests a set chosen from earlier hits. Only a sample is shown. Unmarked numbers belong to inactive results.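 Rule for the calls: active = mean inhibition at 8 µM reaching about 37%, which flags the compound as non-specific (limit read from the data); inactive = the rest.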

assay: full-length luciferase signal inhibition, confirmation, counter-screen for Mdm2/MdmX interaction inhibitor project, cell-based, single concentration, SaOS-2 (AID 504607); settings: SaOS-2 full-length luciferase counterscreen, luminescence; at 8 µM; stronger effect = higher value;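 note: p53-null SaOS-2 cells with luciferase driven by a doxycycline-inducible promoter; compound on cells about two nights before reading with doxycycline added after day one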

Row | Structure (SMILES) | inhibition
1 | O=Cc1cn(Cc2ccc(F)cc2Cl)c2ccccc12 | 35.1%
2 | CCCCCCCCCCCCn1ccc(=N)cc1 | 52.1% (active)
3 | CNC(=O)O/N=C(\N)Cc1csc2ccc(Cl)cc12 | 126% (active)
4 | Cc1cc2ccccn2c1C(C[N+](=O)[O-])c1c(F)cccc1Cl (centres undefined) | 29.6%
5 | COC(=O)C1=C(c2ccc(F)cc2OCc2ccccc2)C[C@@H]2CC[C@H]1N2C(=O)NCc1ccc2[nH]ccc2c1 | 94.7% (active)
6 | CCOc1ccc(-c2cc(C)[n+](CCN(CC)CC)c(-c3ccc(OCC)cc3)c2)cc1 | 22.3%
7 | O=C1NC(=O)N(CCc2ccc(F)cc2)C(=O)/C1=C/C=C/c1ccccc1 | 83.8% (active)
8 | O=C1C2(Cl)C3(Cl)C4(Cl)C(Cl)(Cl)C5(Cl)C3(Cl)C1(Cl)C5(Cl)C24Cl (centres undefined) | 46.6% (active)
9 | CNC(=O)O/N=C(\N)Cc1csc2ccccc12 | 81.2% (active)
